# RTF Ca sens inh: cardiac RTF calcium sensitivity inhibitors, primary screen, biochemical, IANBD-TnC fluorescence, EC70 calcium; Troponin I, cardiac muscle (Homo sapiens) + Troponin T, cardiac muscle (Homo sapiens) + …; IANBD-labeled cardiac RTF, Ca2+ fluorescence; inhibition, % at 7.15 µM; 0.12% of 340,000 active; AID 493244, 2011;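 active = inhibition above the mean inhibition of all tested compounds plus 3 SD, cut at about 17% in these data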;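 note: assay run at fixed EC70 calcium of 1.6 mM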
# LANA DNA inh: inhibitors of KSHV C-LANA binding to DNA, primary screen, biochemical, fluorescence polarization, FAM-LBS DNA, MBP-C-LANA, single point. Kaposi's sarcoma herpesvirus LANA C-terminal domain (residues 932-1162) DNA binding. 0.078% of 340,000 active. inhibition, % at 9 µM. AID 504423, 2011;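 active = highest replicate inhibition at or above 60% at 9 µM, even if other replicates fall short; inactive = all replicates below 60% inhibition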
# EBV gp42 block: Epstein-Barr virus gp42 inhibitors, primary screen, biochemical, uHTS, fluorescence polarization | Glycoprotein 42 (Epstein-Barr virus (strain AG876)), Q1HVG2 | Fluorescence polarization binding assay, mP read-out | inhibition, % (tested at 21.74 µM) | 0.42% of 220,000 active; in the data active = inhibition above about 50%
# eLon inh: inhibitors of E. coli Lon protease, primary screen, biochemical, fluorescence polarization | P0A9M0 | purified E. coli Lon protease | inhibition, % at 7.94 µM | 0.42% of 360,000 active; in the data active = inhibition above about 13%, passing the limit was not always enough
# Target sequence (P0A9M0 whole entry, looked up): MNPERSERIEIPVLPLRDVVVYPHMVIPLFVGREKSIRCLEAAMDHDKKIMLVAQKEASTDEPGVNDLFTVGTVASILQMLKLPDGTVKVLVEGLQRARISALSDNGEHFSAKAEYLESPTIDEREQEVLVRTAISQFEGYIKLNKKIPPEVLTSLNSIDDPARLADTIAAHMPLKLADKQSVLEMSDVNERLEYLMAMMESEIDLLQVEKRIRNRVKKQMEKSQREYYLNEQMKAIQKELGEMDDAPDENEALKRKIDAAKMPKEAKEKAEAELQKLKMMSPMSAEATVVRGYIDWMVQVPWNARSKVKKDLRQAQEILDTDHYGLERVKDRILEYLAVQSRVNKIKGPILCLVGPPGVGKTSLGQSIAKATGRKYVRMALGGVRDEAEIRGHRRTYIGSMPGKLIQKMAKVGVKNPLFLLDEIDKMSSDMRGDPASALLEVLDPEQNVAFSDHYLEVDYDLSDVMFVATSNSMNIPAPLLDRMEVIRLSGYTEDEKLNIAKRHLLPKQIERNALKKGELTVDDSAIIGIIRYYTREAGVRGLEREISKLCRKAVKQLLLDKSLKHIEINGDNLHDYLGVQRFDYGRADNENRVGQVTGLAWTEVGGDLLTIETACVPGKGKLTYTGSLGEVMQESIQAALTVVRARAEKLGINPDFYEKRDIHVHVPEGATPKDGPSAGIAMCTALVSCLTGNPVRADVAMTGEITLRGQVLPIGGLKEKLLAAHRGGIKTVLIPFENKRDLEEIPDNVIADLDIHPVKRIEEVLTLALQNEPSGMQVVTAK
# cardiac RTF act: cardiac RTF calcium sensitivity activators, primary screen, biochemical, IANBD-TnC fluorescence, EC20 calcium; Troponin I, cardiac muscle (Homo sapiens) + Troponin T, cardiac muscle (Homo sapiens) + …; activation, % at 7.2 µM; IANBD-labeled TnC RTF fluorescence at EC20 calcium; 0% EC20 calcium, 100% full calcium; 0.24% of 340,000 active;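 active = activation above the mean over all tested compounds plus 3 SD, cut at about 30% in these data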;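 note: rise in fluorescence read as greater calcium sensitivity of cardiac thin filaments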
# Keap1-Nrf2 PPI: Keap1-Nrf2 protein-protein interaction inhibitors, primary screen, biochemical, fluorescence polarization, single point; Kelch-like ECH-associated protein 1 (Homo sapiens), Q14145; Keap1 Kelch-Nrf2 peptide fluorescence polarization, 1536-well; inhibition, % at 9.4 µM; 0.15% of 340,000 active; AID 504523, 2011; in the data active = inhibition above about 12%;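 note: human Keap1 Kelch domain with fluorescein labeled Nrf2 9mer peptide probe; higher means more block of Keap1 binding to Nrf2 peptide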
# E coli Lon conf: E. coli Lon protease inhibitor retest, confirmation, biochemical, fluorescence polarization | shares compounds with eLon inh | purified E. coli Lon | inhibition, % at 7.94 µM | 31% of 1,400 active | AID 602230, 2012; in the data active = inhibition above about 16%
# Hits are given with their value; n = inactive; x = not tested or not shown; + = active, no number. Most compounds without a hit are left out; they make up all but 0.98% or so of the library.
SMILES,RTF Ca sens inh,LANA DNA inh,EBV gp42 block,eLon inh,cardiac RTF act,Keap1-Nrf2 PPI,E coli Lon conf
CC1CCN(c2ccc3c(c2)S(=O)(=O)c2cccc(C(=O)NC[C@@H]4CCCO4)c2C3=O)CC1,n,n,x,n,n,n,x
CSC1=NSC2=NC(=O)/C(=C\c3cccs3)C(=N)N12,n,n,n,n,n,n,x
O=C(O)c1ccc2c(c1)C(=O)/C(=C/c1ccccc1)C2=O,n,n,n,n,n,n,x
COc1ccc(-c2nc3c(C)cc(Br)cn3c2Cc2ccc(C)cc2)cc1OC,x,x,x,28,x,x,n
CN(C)NC(=S)Nc1ccc2nc(-c3ccccn3)c(-c3ccccn3)nc2c1,n,n,n,n,n,n,x
O=C1CC(=O)CC(c2ccccc2Cl)C1,n,n,n,30,n,n,n
Cc1cc(C=C2C(=O)c3ccccc3C2=O)c(C)n1C,n,n,n,n,n,n,x
CC1=C(C(=O)N(C(C)C)C(C)C)CC(CC(=O)NCCN2CCOCC2)C(=O)N1Cc1ccc(C(C)(C)C)cc1 (configuration not stated),x,x,x,n,x,x,x
CN(Cc1ccccc1)C(=O)CN1C(=O)c2ccc([N+](=O)[O-])cc2C1=O,n,n,x,19,n,n,n
O=C1c2ccc(-c3ccc4c(c3)C(=O)N(CCCO)C4=O)cc2C(=O)N1CCCO,n,n,n,n,n,n,x
Cn1c2ccccc2c2cc(/C=N/NC(=O)c3ccc(N)cc3)ccc21,n,n,x,20,n,n,n
CC(=O)N1CC=C2C(C#N)=C(N)C(C#N)(C#N)[C@H](c3ccoc3)[C@H]2C1,n,n,n,31,n,n,n
COc1cc(CNC(=O)c2ccccc2NC(=O)C2=C(C)OCCS2)cc(OC)c1OC,n,n,x,n,n,n,x
CCOc1ccc(OCCC(=O)OCC(=O)N2CCN(S(=O)(=O)c3ccc(C)cc3C)CC2)cc1,n,n,x,20,n,n,n
COc1ccc(-n2c(=O)/c(=C\c3cccs3)s/c2=C(/C#N)C(=O)NCCN2CCOCC2)cc1,n,n,n,n,n,n,x
Cc1oc(-c2ccccc2Cl)nc1CS(=O)(=O)CC(=O)NC1CCCC1,n,n,x,n,n,n,x
CCOC(=O)c1[nH]c(C)c(C(=O)OCC(=O)N2CCc3ccccc32)c1C,n,n,n,139,n,n,n
CCCCN1C(=O)c2cccc3cc(O)cc(c23)C1=O,n,n,x,33,n,n,n
Cc1ccc(OCCNC(=O)c2cc(C3CC3)nc3c2cnn3C(C)C)cc1,n,n,x,+,n,n,n
CC1(C)CC(=O)C/C(=N/NC(=O)COc2ccc(Cl)cc2Cl)C1,n,n,n,25,n,n,n
Oc1ccc(C=NNC(=S)Nc2ccccc2)nc1,x,x,x,n,x,x,x
COc1ccccc1NC(=O)COC(=O)c1cc([N+](=O)[O-])ccc1N1CCCC1,n,n,x,n,n,n,x
Cc1ccc(Cn2c(C(C)Nc3nc(-c4ccc(C)cc4)cs3)nc3cc(Cl)c(Cl)cc32)cc1 (configuration not stated),n,n,x,n,n,n,x
CCOC(=O)C(=O)N(CC)C1CCS(=O)(=O)C1 (configuration not stated),n,n,n,17,n,n,n
COc1ccc2c(c1O)Cc1ccccc1C2=O,n,n,n,34,n,n,22
Cc1ccc(-n2c(C)cc(C(=O)CN3CCOCC3)c2C)cc1,n,n,n,19,n,n,n
CC1(C(=O)NS(=O)(=O)c2ccc3c(c2)CCO3)CCN1C(=O)c1ccccc1CCc1ccccc1 (configuration not stated),x,x,x,n,x,x,x
CC(C)(C)OC(=O)N1CCCC(C(=O)Nc2cccc(C(=O)N3CCCCC3)c2)C1 (configuration not stated),n,n,x,n,n,n,x
Cc1cc(Br)cn2c(Cc3ccsc3)c(C(C)(C)C)nc12,x,x,x,80,x,x,71
